The record followed here is PubChem BioAssay AID2279 (Southern Research Specialized Biocontainment Screening …, 2010).

The assay is described as follows: CCR5-tropic HIV-1 fusion blockers – cell-based, CCR5-tropic Env, dose response (AID 2279). The note with it: CCR5-tropic HIV-1 Env, reporter read-out; series mostly up to 50 µM.

Potency and affinity values are given separately. Active and inactive are the calls of the source. A call without a number means that no potency is given here. No rule for the calls is given here.

As to `O=C1NC(=O)/C(=C/c2ccc(-c3cc(C(=O)O)ccc3Cl)o2)S1`, the outcome was inactive. To `O=C(O)c1cc(-c2ccc(/C=C3\NC(=O)N(c4ccc(Cl)cc4)C3=O)o2)ccc1Cl` belongs “inactive”. To `Cc1ccc(NS(=O)(=O)c2ccc(N/N=C/c3ccccc3OCC(=O)O)c([N+](=O)[O-])c2)c(C)c1` belongs “inactive”; to `O=C(NCc1ccccc1)c1ccc2c(=O)[nH]c3c(C(=O)NCC4CCCO4)sc(=S)n3c2c1` (stereo not given), “inactive”; to `CC1=NN(c2ccc(C(=O)O)cc2)C(=O)/C1=C\c1ccc(OC(=O)c2cccs2)cc1`, “inactive”. To `Cc1ccc(C)c(S(=O)(=O)/N=C2\C=C(NS(=O)(=O)c3ccccc3)C(=O)c3ccccc32)c1` belongs “inactive”.

Consider `CCc1ccc(S(=O)(=O)/N=C2\C=C(NS(=O)(=O)c3ccccc3)C(=O)c3ccccc32)cc1`, for which the result was inactive. To `Cc1ccc(-n2cccc2/C=C2/C(=N)N3C(=NC2=O)SN=C3S(C)(=O)=O)cc1Cl` belongs “inactive”; to `Cc1cccc(S(=O)(=O)Nc2nc3ccccc3nc2Nc2cccc(C(=O)O)c2)c1`, “inactive”. To `CCOc1ccc(NC(=NCc2ccc3c(c2)OCO3)SC2CC(=O)N(c3ccc(C(=O)O)cc3)C2=O)cc1` (stereo not given) belongs “inactive”; to `O=C(O)COc1ccccc1/C=N/NC(=O)CSc1nnc(SCc2cccc3ccccc23)s1`, “inactive”.

Regarding `Cc1noc(NS(=O)(=O)c2ccc(NC(=O)Nc3ccc(Cl)c(Cl)c3)cc2)c1C`, the outcome was inactive. To `O=C(O)c1cccc(-n2cccc2/C=C2/NC(=O)N(c3ccc(Cl)cc3)C2=O)c1` belongs “inactive”; to `O=C(CCN1C(=O)/C(=C/c2cccs2)SC1=S)Nc1ccc(C(=O)O)c(O)c1`, “inactive”.

Take `CC(C)(C)c1ccc(S(=O)(=O)/N=C2\C=C(NS(=O)(=O)c3ccccc3)C(=O)c3ccccc32)cc1`: the result was inactive.

For `CCOc1cc(Br)cc(C(c2c(C(=O)O)[nH]c3ccccc23)c2c(C(=O)O)[nH]c3ccccc23)c1O`, the result was inactive.

For the molecule `O=C(O)c1ccc(-c2ccc(/C=c3/sc4nc5ccccc5n4c3=O)o2)cc1Cl`, the outcome was inactive. On to `Cc1cc(C)c2nc(N3C(=O)C(O)=C(C(=O)c4ccco4)C3c3ccco3)sc2c1` (stereo not given), for which the result was inactive. Take `O=C(O)c1cc(NC(=O)c2ccc(Br)cc2)cc(NC(=O)c2ccc(Br)cc2)c1`: the outcome was inactive. To `O=c1/c(=C\c2cc([N+](=O)[O-])cc([N+](=O)[O-])c2O)sc2nc3ccccc3n12` belongs “inactive”. Turning to `O=C(NN1C(=O)/C(=C/c2ccc(O)cc2)SC1=S)c1ccccc1O`, the result was inactive. To `COc1ccccc1OCCOc1ccc(/C=C2\C(=N)N3N=C(S(C)(=O)=O)SC3=NC2=O)cc1` belongs “inactive”; to `O=C1NN(c2ccc(F)c(Cl)c2)C(=O)/C1=C\c1cccc(OC(=O)c2cccs2)c1`, “inactive”; to `Cc1ccc(-c2nn(-c3ccccc3)cc2/C=C2\SC(=S)N(CC(=O)O)C2=O)cc1`, “inactive”.

With `CS(=O)(=O)C1=NSC2=NC(=O)/C(=C\c3ccc(OC(=O)c4ccco4)c(Br)c3)C(=N)N21`, the result was inactive.

As for `CC(Oc1ccc(Cl)cc1Cl)C(=O)Nc1ccc(S(=O)(=O)Nc2cnc3ccccc3n2)cc1` (stereo not given), the result was inactive.

`O=C(O)/C=C/C(=O)Nc1ccc(C2(c3ccc(NC(=O)/C=C/C(=O)O)cc3)c3ccccc3-c3ccccc32)cc1`: the result was inactive. With `CCOc1ccc2nc(NC(=O)CSc3nc(-c4ccccc4)c(C#N)c(=O)[nH]3)sc2c1`, the outcome was inactive. Consider `O=C(Nc1cc(C(=O)Nc2ccccc2C(=O)O)cc(C(=O)Nc2ccccc2C(=O)O)c1)c1ccccc1`, for which the outcome was inactive.

Take `Cc1ccc(-c2cc(C(=O)Nc3ccc(S(=O)(=O)Nc4onc(C)c4C)cc3)c3ccccc3n2)cc1`: the outcome was inactive. For the molecule `Cc1c(CC(=O)O)c(=O)oc2c(C)c3occ(-c4ccc(Br)cc4)c3cc12`, the result was inactive. To `COc1cc(/C=N/NC(=O)C(Cc2c[nH]c3ccccc23)NC(=O)OCc2ccccc2)cc([N+](=O)[O-])c1O` (stereo not given) belongs “inactive”.

On to `COc1ccc(N=C2S/C(=C\c3ccc(OCC(=O)O)cc3)C(=O)N2CCc2c[nH]c3ccccc23)cc1`, for which the result was inactive. Take `CC(/C=C1\SC(=S)N(c2ccc(C(=O)O)cc2)C1=O)=C\c1ccccc1`: the outcome was inactive. Consider `C=CCOC(=O)C1=C(C)N=c2s/c(=C3\C(=O)N(CC(=O)O)c4ccccc43)c(=O)n2C1c1ccc(OC)cc1` (stereo not given), for which the result was inactive. `CC(C)CS(=O)(=O)C1=NN2C(=N)/C(=C\c3ccc(OC(=O)c4ccco4)cc3)C(=O)N=C2S1`: the outcome was inactive. With `CC(c1ccccc1)N1C(=O)c2ccc(C(=O)Nc3ccc(Br)cc3C(=O)O)cc2C1=O` (stereo not given), the outcome was inactive. To `CCc1ccc(N=C2NC(=O)/C(=C/c3cc(Br)c(OCC(=O)O)c(OC)c3)S2)cc1` belongs “inactive”; to `O=C(O)CSc1cc(C(=O)c2cc(F)ccc2O)cn2c(=O)c3c(-c4ccccc4)csc3nc12`, “inactive”. Take `COc1ccc(-c2cc(-c3ccc(Cl)cc3)c(C#N)c(SCC(=O)O)n2)cc1`: the result was inactive. Take `CS(=O)(=O)C1=NSC2=NC(=O)/C(=C\c3cccn3-c3ccc(Cl)cc3)C(=N)N21`: the result was inactive.

On to `O=S(=O)(Nc1nc(-c2sccc2Cl)cs1)c1cc(Cl)ccc1Cl`, for which the result was inactive. Turning to `COc1cc(/C=C2\C(=N)N3N=C(S(C)(=O)=O)SC3=NC2=O)cc(OC)c1OCCOc1cccc(C)c1`, the outcome was inactive.

As to `O=C(O)CN1C(=O)/C(=C\c2cc(Br)ccc2OCc2ccccc2Cl)SC1=S`, the result was inactive. To `CCc1ccc(/C=C2\SC(=S)N(CCCC(=O)Nc3ccccc3C(=O)O)C2=O)cc1` belongs “inactive”. For the molecule `O=C(O)COc1ccc(/C=N/NC(=O)c2ccc(-c3csc(Nc4ccc(Cl)cc4)n3)cc2)cc1`, the result was inactive. To `COc1ccc(C(=O)Nc2ccc(/C(C)=N/NC(=O)c3ccncc3)cc2)cc1` belongs “inactive”; to `N#Cc1c(-c2ccccc2)nc(SCc2cccc(C(F)(F)F)c2)[nH]c1=O`, “inactive”. To `CC1=C(C(=O)Nc2ccccc2)C(c2ccc(Cl)cc2)n2c(s/c(=C/c3cccc(OCC(=O)O)c3)c2=O)=N1` (stereo not given) belongs “inactive”; to `COC(=O)c1sc(-c2ccc(C(C)(C)C)cc2)cc1NC(=O)COCC(=O)O`, “inactive”. To `O=C1NN(c2ccc(Cl)cc2)C(=O)/C1=C\c1ccc(-c2cccc(C(=O)O)c2)o1` belongs “inactive”; to `O=C(O)c1ccc(/C=N/NC(=O)c2ccc(CN3c4cccc5cccc(c45)S3(=O)=O)cc2)cc1`, “inactive”; to `COc1cc(Cl)cc(C(c2c(C(=O)O)[nH]c3ccccc23)c2c(C(=O)O)[nH]c3ccccc23)c1O`, “inactive”.

Take `Cc1ccc(S(=O)(=O)Oc2ccc(/C=C3/C(=N)N4C(=NC3=O)SN=C4S(C)(=O)=O)cc2)cc1`: the outcome was inactive.

For the molecule `Cc1cn2c(N)c(C=C3C=C(Cl)C(=O)C(Cl)=C3)c(=O)nc2s1`, the result was inactive. For the molecule `O=C(COc1ccc(Cl)cc1)Nc1cc(NC(=O)COc2ccc(Cl)cc2)cc(C(=O)O)c1`, the result was inactive. To `O=C(CSc1nc2ccccc2c(=O)n1Cc1ccccc1)Nc1ccc(Br)cc1C(=O)O` belongs “inactive”; to `Cc1cc(Cl)ccc1OC(C)C(=O)Nc1ccc(C(=O)Nc2ccccc2C(=O)O)cc1` (stereo not given), “inactive”; to `CCC(C)(C)C1CCc2c(sc(NC(=O)c3ccccc3C(=O)O)c2C#N)C1` (stereo not given), “inactive”. To `CSc1nc(SCC(=O)O)c2sc3nc(-c4ccccc4)c4c(c3c2n1)CCC4` belongs “inactive”; to `CCCOc1ccc(C(=O)NNC(=S)NC(=O)c2cc(-c3ccc(Cl)cc3)nc3ccccc23)cc1`, “inactive”.

`O=C(O)CSCC(=O)N(Cc1ccccc1)c1nc(-c2ccccc2)c(-c2ccccc2)s1`: the result was inactive. As to `O=c1[nH]c(=S)[nH]c2c1C(c1ccc(Br)cc1)c1c([nH]c(=S)[nH]c1=O)O2`, the outcome was inactive.

As to `O=C1/C(=C2\C(=O)N(Cc3ccc(F)cc3)c3ccccc32)SC(=S)N1CCS(=O)(=O)O`, the result was inactive.

Consider `N#Cc1c(-c2ccccc2)nc(SCc2cccc(Cl)c2)[nH]c1=O`, for which the result was inactive. On to `O=C(O)COc1ccc(Br)cc1C(c1c(C(=O)O)[nH]c2ccccc12)c1c(C(=O)O)[nH]c2ccccc12`, for which the outcome was inactive. To `COc1cccc(C2C3=C(N=c4s/c(=C\c5ccc(OCC(=O)O)cc5)c(=O)n42)c2ccccc2CC3)c1` (stereo not given) belongs “inactive”; to `CC1=C(C#N)C(=O)NC(=O)/C1=C\c1ccc(-c2cc(C)c(C)cc2[N+](=O)[O-])o1`, “inactive”. As for `O=C(O)CN1C(=O)/C(=C\c2cc(Br)ccc2OCc2ccc(F)cc2)SC1=S`, the result was inactive. To `O=C(O)c1ccc(Nc2nc(-c3cc4ccccc4oc3=O)cs2)cc1O` belongs “inactive”.
